Results: PubChem BioAssay AID651601 (Sanford-Burnham Center for Chemical Genomics, 2012)
The source made the active and inactive calls.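 The calls were made as follows: active = CXCR6 mean IC50 below 15 µM, and neither CCR6 nor CXCR5 mean IC50 under five times that; inactive = the rest.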

Target: C-C chemokine receptor type 6 (Homo sapiens) (UniProt P51684)
Assay: chemokine receptor panel antagonism: CCR6, CXCR5, CXCR6, profiling panel, selectivity assay for CXCR6 antagonist project, cell-based, CHO-K1 PathHunter beta-arrestin, luminescence (AID 651601)
Details: antagonist mode, mean of runs

C-C chemokine receptor type 6 (Homo sapiens), sequence (P51684 whole entry, looked up): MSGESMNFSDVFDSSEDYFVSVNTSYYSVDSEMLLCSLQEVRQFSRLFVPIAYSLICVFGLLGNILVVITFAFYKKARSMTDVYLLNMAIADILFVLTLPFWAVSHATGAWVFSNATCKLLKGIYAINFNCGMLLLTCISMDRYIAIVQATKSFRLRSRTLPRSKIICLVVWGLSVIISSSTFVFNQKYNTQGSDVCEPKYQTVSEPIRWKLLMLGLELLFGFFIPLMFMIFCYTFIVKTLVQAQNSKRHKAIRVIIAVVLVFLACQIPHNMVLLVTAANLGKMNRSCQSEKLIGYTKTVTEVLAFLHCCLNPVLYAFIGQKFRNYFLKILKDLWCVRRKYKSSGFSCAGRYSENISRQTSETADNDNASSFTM

outcome, inactive:
COc1cccc(C(=O)NC2CC3CCCC(C2)N3CC(=O)Nc2ccccc2C(F)(F)F)c1 (stereo unspecified)
O=C(CN1C2CCCC1CC(NC(=O)c1ccccc1)C2)Nc1ccccc1 (stereo unspecified)
CN(C)c1ccc(NC(=O)CN2C3CCCC2CC(NC(=O)c2ccccc2)C3)cc1 (stereo unspecified)
COc1cc(C(=O)NC2CC3CCCC(C2)N3CC(=O)Nc2ccccc2)cc(OC)c1OC (stereo unspecified)
COc1cccc(C(=O)NC2CC3CCCC(C2)N3CC(=O)Nc2ccc(N(C)C)cc2)c1 (stereo unspecified)
O=C(CN1C2CCCC1CC(NC(=O)c1ccccc1)C2)Nc1ccccc1C(F)(F)F (stereo unspecified)
